Assay results reported in the OligoGym collection.

The sequences below were run against TNKS (assay: pooled miR-30 sensor sort-seq; sequence = guide strand). Settings: shRNA.
Note: reference of the scale not given here.

| Sequence | sensor-assay potency score (higher = more potent) |
| --- | --- |
| ATGAACATCAGCACCATGCTGA | 0.272 |
| TAACTTTAGCTAAGTCTGCTTC | -0.439 |
| TACTCTACAACAGACACGCGGT | -0.0381 |
| TTGCATGAACATCAGCACCATG | -0.893 |
| TTTCATTAACATTTGCTCCTTT | 0.974 |
| TATAGGTGTACTCTCACTCAGA | -0.676 |
| TGTTCTACAACATCCTTCCTTC | 0.712 |
| TTTTGCTGAAGGATCTGCCAGG | -0.435 |
| TTCTCGAATAGTACTTTGCATC | -0.948 |
| TTTAATAGCAGCTTCATGCAGA | 0.637 |
| TTAGCTAAGTCTGCTTCTCTGG | -0.647 |

Each sequence was assayed against TNP2 in the same assay as above. Settings: shRNA.

| Sequence | sensor-assay potency score (higher = more potent) |
| --- | --- |
| TTGCCTTCCAAGTTCTTTCTGT | 0.0693 |
| TGGTTTTGTACACCTGCTGGAT | -0.833 |
| TTCTTTCTGTTCTTGGGGCAGC | -0.411 |
| TACACCTGCTGGATCCTCTTGG | 0.0749 |
| TTGTACACCTGCTGGATCCTCT | -0.394 |
| AAGTTCTTTCTGTTCTTGGGGC | -0.319 |
| TGGACTAGTGTTGGGACTCTGG | -0.968 |
| TTTCTGTTCTTGGGGCAGCGGC | -1.14 |
| TTTGGTGGTGGACTAGTGTTGG | -0.0566 |
| TTTTGTGGCGCTTTGGTGGTGG | 0.492 |
| TTGGTTTTGTACACCTGCTGGA | 0.278 |
| TCTGTCTGCAACTCTGGCTGAA | -0.415 |
